“And” between values parts separate entries of the source, which are not always exact repeats. Identical values can stand only once. The campaign covered roughly 1,300 compounds. About 150 (12%) were called active. Entries that show only a call come without a potency. About 30% were inconclusive and are not listed. Calls follow the shape of the dose curve; as a rule, active = well fitted cell-killing curve with a large enough effect; inconclusive = small, poorly fitted or top-dose-only effect, or effect the other way; inactive = flat fitted curve, though single readings scatter. Many of the other results were omitted from the sample, so actives are more common in it than they were.
Potency is read from the fitted curve at half-maximal effect.

A short description of this assay: qHTS of small molecules that selectively kill Giardia lamblia: Hit Validation in HepG2 cytotox.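 Also: compound exposure lasted overnight at 37 deg C; nearly all actives have a fitted effect of over 55% in size.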 The settings on record: cell viability; Potency: HepG2 cytotoxicity; series mostly up to 38.3 µM. From the text: Giardia lamblia is a human pathogen afflicting impoverished nations, and the most common cause of outbreaks of diarrhea in the United States. Giardia has been classified by the CDC as a category B bioterrorism organism. The favored anti giardiasis drugs in the US are metronidazole or tinidazole, compounds that have undesirable side effects. Moreover, increasing resistance to drug regimes and recurrence are a concern. It is thus clear that alternative drug treatments are needed.
In a collaboration between the University of Maryland, College Park and the NIH Chemical Genomics Center, a bioluminescence Giardia viability assay based on the trophozoites' ATP content was developed. This assay is suitable for high throughput screening, and miniaturized the assay for compound screening in 1536-well plates. The goal of the project is to screen the Molecular Libraries Small Molecule Repository (MLSMR) for compounds that selectively kill Giardia trophozoites. This counterscreen looks at the toxicity of the compounds against the human HepG2 cell line.
NIH Chemical Genomics Center [NCGC]
NIH Molecular Libraries Probe Centers Network [MLPCN]
Assay Submitter (PI): Osnat Herzberg, University of Maryland, College Park, MD.
4 uL of HepG2 cells ae dispensed into white 1536-well plates. They are incubated overnight at 37 deg C and then 23 nL of compounds are transferred to the wells with a pintool. Plates are incubated overnight at 37 deg C. 2 uL of ATPLite is added and the plates are incubated for 15 min at room temperature before they are read on the ViewLux for luminiescence.
For the compound `Cc1cc(C(=O)COc2cccnc2[N+](=O)[O-])c(C)n1Cc1ccco1`, the Potency result is “inactive”. With `CCN(CC)S(=O)(=O)c1cccc(N=Nc2c(O)c3ccccc3oc2=O)c1` the entry was “inactive”; with `O=C(O)c1cc2ccccc2c(N=Nc2cccnc2)c1O`, “inactive”.

Turning to `O=C1S/C(=C\c2ccc(O)c([N+](=O)[O-])c2)C(=O)N1Cc1cccc([N+](=O)[O-])c1`, the Potency result was “inactive”. With `CCN(c1ccccc1)S(=O)(=O)c1cccc(C(=O)OCc2nc3sc(C)c(C)c3c(=O)[nH]2)c1` the entry was “inactive”; with `O=[N+]([O-])c1ccc(/C=C/C2=NN(c3ccccc3)C(c3ccco3)C2)o1` (configuration not stated), “inactive”; with `O=C(Nc1nc2c(Cl)cccc2s1)c1ccc([N+](=O)[O-])o1`, “inactive”. The same measure for `CC(=O)c1c(COC(=O)c2ccccc2Cl)nc2ccccc2[n+]1[O-]`: “inactive”. On to `CCOC(=O)C1CCN(c2ccc([N+](=O)[O-])c(C(C)=O)c2)CC1`, for which the Potency result was “inactive”. With `O=C(N/N=C/c1ccc([N+](=O)[O-])s1)C(O)c1ccccc1` (configuration not stated) the figure was 13.1 µM (active).

`Cc1cc(N2CCN(C)CC2)nc2ccc(NC(=S)N3CCN(c4ccc(F)cc4)CC3)cc12`: the Potency was 20.7 µM (active).

Consider `O=[N+]([O-])C(/C=C(/Cl)[N+](=O)[O-])=C(N1CCCCC1)N1CCCCC1`, for which the Potency entry is “inactive”. On to `CC(=O)CSc1ccc(-c2nc3ccccc3[nH]2)cn1`, for which the Potency was 14.7 µM (active). Take `CCc1ccc(-c2nc3c(=O)n(C)c(=O)nc-3n(CC)n2)cc1`: the Potency was 1.85 µM (active).

Turning to `COc1ccc2nc(COC(=O)c3cccc([N+](=O)[O-])c3)c(C(C)=O)[n+]([O-])c2c1`, the Potency result was “inactive”. Regarding `CC(=O)Nc1ccc(NS(=O)(=O)c2ccc(C)cc2)c([N+](=O)[O-])c1`, the Potency entry is “inactive”. With `CN(C)C(=O)c1cc([N+](=O)[O-])cc([N+](=O)[O-])c1N(C)C` the entry was “inactive”. With `Cc1ccccc1NC(NC(=O)OCCn1c([N+](=O)[O-])cnc1C)C(Cl)(Cl)Cl` (configuration not stated) the entry was “inactive”; with `O=[N+]([O-])c1nn(-c2ccccc2)[n+]([O-])c1N1CCN(c2ccccc2)CC1`, “inactive”. `Cc1ccc(C(=O)NC(=O)OCCn2c(C)cnc2[N+](=O)[O-])cc1`: the Potency result is “inactive”. As to `O=C(Nc1ccc2[nH]ccc2c1)c1ccccc1`, the Potency is 4.14 µM (active). Regarding `NC(=O)c1c(NC(=O)CCCn2cnc([N+](=O)[O-])n2)sc2c1CCCC2`, the Potency entry is “inactive”. With `COc1ccc(-n2nc([N+](=O)[O-])c(=NC3CCN(Cc4ccccc4)CC3)n2O)cc1` the entry was “inactive”; with `Cn1nc(N)c2c(-c3ccc(Cl)cc3)c(C#N)c(N)nc21`, “inactive”. As to `COc1ccc2c3n([n+]([O-])c2c1)CCN=C3c1cc(Cl)c(N)c(Cl)c1`, the Potency entry was “inactive”. With `[O-][n+]1c2ccccc2c2n1CCCN=C2c1ccc(Cl)cc1` the entry was “inactive”. With `Cc1ccc(CSc2nc3ccncc3[nH]2)cc1` the figure was 0.369 µM (active); with `CC1CCN(c2c([N+](=O)[O-])nn(-c3ccc4c(c3)OCCO4)[n+]2[O-])CC1`, “inactive”; with `COc1ccc(-n2c(C)cc(C(=O)COc3ccc(C)nc3[N+](=O)[O-])c2C)cc1`, “inactive”. `COc1ccc(C(=O)CC(SCC(NC(C)=O)C(=O)O)c2ccc(Cl)cc2)cc1OC` (configuration not stated): the Potency entry was “inactive”. `Cc1ccc2nc(N/N=C\c3ccc([N+](=O)[O-])o3)nc(-c3ccccc3)c2c1`: the Potency entry is “inactive”. Turning to `O=[N+]([O-])c1ccc2nc(-c3ccc(OC(F)F)cc3)cn2c1`, the Potency result was “inactive”. With `O=C(c1ccc([N+](=O)[O-])o1)N1CCc2ccccc2C1` the entry was “inactive”; with `COc1ccccc1C1OC2=C(Nc3ccc([N+](=O)[O-])cc3N2)C1=O` (configuration not stated), “inactive”.

Turning to `CCOn1c(=O)c(-c2cccc([N+](=O)[O-])c2)[n+]([O-])c2ccccc21`, the Potency result is “inactive”.

For `CN=c1c([N+](=O)[O-])nn(-c2ccc3c(c2)OCCO3)n1O`, the Potency result was “inactive”. Turning to `Cc1oc2c(c1C(=O)N1CCOCC1)C(=O)c1ccccc1C2=O`, the Potency was 4.65 µM (active). The same measure for `NC(=O)C1CCN(c2ncccc2[N+](=O)[O-])CC1`: “inactive”; for `OCCOCCNc1ncnc2c1c(-c1ccccc1)cn2-c1ccccc1`: “inactive”. On to `Cc1ccc(S(=O)(=O)N2[C@@H](c3ccc(F)cc3)C(C(=O)O)=CC[C@H]2c2cccs2)cc1`, for which the Potency result is “inactive”. With `Cc1cnc([N+](=O)[O-])n1CCOC(=O)NC(=O)c1ccccc1` the entry was “inactive”. With `CCn1c(=NC(=O)c2cccc(N3C(=O)CCC3=O)c2)sc2c(OC)ccc(OC)c21` the entry was “inactive”; with `COc1cccc([C@@H]2CC=C(C(=O)O)[C@H](c3cccc(Cl)c3)N2S(=O)(=O)c2ccc(C)cc2)c1`, “inactive”; with `Cc1ccc(NC(=O)CN2C(=O)S/C(=C/c3ccc(O)c([N+](=O)[O-])c3)C2=O)cc1C`, “inactive”. With `Cc1ccc(-c2nnc(NC(=O)c3ccc([N+](=O)[O-])o3)o2)c(C)c1` the entry was “inactive”. Take `COc1ccc(-n2nc([N+](=O)[O-])c(=NCc3ccc4c(c3)OCO4)n2O)cc1`: the Potency entry was “inactive”. The same measure for `Cc1cnc([N+](=O)[O-])n1CCOC(=O)NC(=O)c1ccc(F)cc1`: “inactive”. For the compound `O=C(Nc1nnc(C2=COCCO2)o1)c1cccc(F)c1`, the Potency result is “inactive”.

`CCOc1ccc(-c2cc(C(=O)N3CCN(c4ccccn4)CC3)c3ccccc3n2)cc1`: the Potency is 1.65 µM (active) and 414 nM (active). For the compound `CCOC(=O)N=Nc1c2ccccc2c2nc3no[nH]c3nc12`, the Potency was 0.736 µM (active).

With `CCOC(=O)C1=C(C)N=c2s/c(=C/c3cccc([N+](=O)[O-])c3O)c(=O)n2C1c1ccc(OC)cc1OC` (configuration not stated), the Potency result was “inactive”.

Regarding `COc1ccc(CC(NC(C)=O)C(=O)NC2CCN(c3ncccc3[N+](=O)[O-])CC2)cc1` (configuration not stated), the Potency entry is “inactive”. With `O=[N+]([O-])c1ccc(N=NN(CCO)CCO)cc1` the entry was “inactive”; with `Cc1ccc([C@H]2C(C(=O)O)=CC[C@@H](c3ccc(C)cc3)N2S(=O)(=O)c2ccc(C)cc2)cc1`, “inactive”. On to `O=C(Cc1ccc(-n2c(=O)c3sccc3n(CC(=O)Nc3ccccc3)c2=O)cc1)NCc1ccco1`, for which the Potency entry was “inactive”. The same measure for `Cc1ncc([N+](=O)[O-])n1CCOC(=O)c1cc(Cl)cc(Cl)c1N`: “inactive”; for `CCn1ncc([N+](=O)[O-])c1C(=O)Nc1nc2cccc(C)c2s1`: “inactive”. The same measure for `Cc1ccc(C2=NCCn3c2c2ccccc2[n+]3[O-])cc1`: “inactive”; for `O=C(Nc1ccc(N2CCN(C(=O)c3ccc(Cl)cc3)CC2)cc1)c1ccc([N+](=O)[O-])o1`: 3.29 µM (active). With `O=C(N/N=C/c1ccc([N+](=O)[O-])o1)c1cc(-c2ccc(-c3ccccc3)cc2)nc2ccccc12`, the Potency is 2.61 µM (active).

Take `COc1ccc(C(=O)Nc2ccc3[nH]ccc3c2)cc1`: the Potency is 2.33 µM (active). The same measure for `CCN(CC)CCOC(=O)c1ccc(N/C=C(/C#N)c2nc(-c3cc4ccccc4oc3=O)cs2)cc1`: “inactive”; for `CN(C(=O)c1ccc(N2CCCCC2)c([N+](=O)[O-])c1)C1CCS(=O)(=O)C1` (configuration not stated): “inactive”; for `O=C(CSc1ccsc1[N+](=O)[O-])NCCc1ccc(Cl)cc1`: “inactive”. With `O=C1CC(c2ccc(F)cc2)CC2=C1C(c1ccc([N+](=O)[O-])o1)Nc1ccccc1N2` (configuration not stated) the entry was “inactive”. With `COc1ccc(-c2nc(NCCCN(C)C)c3ccccc3n2)cc1` the entry was “inactive”.

For `O=C1c2ccc3c4c(ccc(c24)C(=O)N1CCCCO)C(=O)N(CCCCO)C3=O`, the Potency is 4.14 µM (active).

`Cc1ncc([N+](=O)[O-])n1CCOC(=O)NC(NCc1ccccc1)C(Cl)(Cl)Cl` (configuration not stated): the Potency result is “inactive”. In the case of `Cc1ccc(S(=O)(=O)N2[C@@H](c3ccccc3)C(C(=O)O)=CC[C@H]2c2ccc3c(c2)OCO3)cc1`, the Potency result was “inactive”. Turning to `O=C(c1ccc([N+](=O)[O-])o1)N1CCOCC1`, the Potency entry is “inactive”. The same measure for `COc1cc2c(cc1OC)-c1c(OC)c(OC)cc3ccnc(c13)C2=O`: “inactive”; for `O=[n+]1c2c(n([O-])c3cc(Br)ccc31)CCCC2`: “inactive”. As to `O=[N+]([O-])c1nn(-c2ccc3c(c2)OCCO3)n(O)c1=NC1CCCCC1`, the Potency result was “inactive”. As for `COc1ccc(/C=N/Nc2cc(C)nc3c(C)cccc23)cc1`, the Potency was 13.1 µM (active). The same measure for `O=[N+]([O-])c1ccc(NCc2ccccc2N2CCC(CO)CC2)nc1`: “inactive”; for `O=C(/C=C/c1ccc(O)c([N+](=O)[O-])c1)c1ccc2ccccc2c1`: “inactive”; for `O=[N+]([O-])c1ncn(Cc2c(Cl)cccc2Cl)n1`: “inactive”. Regarding `N/C(=N/OC(=O)c1ccc(Cl)cc1)c1ncc([N+](=O)[O-])s1`, the Potency result was “inactive”.

In the case of `COC(=O)c1ccc(Cn2cc(C(F)(F)F)cc([N+](=O)[O-])c2=O)cc1`, the Potency result is “inactive”. With `O=C(CSc1nnc(NC(=O)c2ccccc2)s1)NCc1ccco1`, the Potency is 2.07 µM (active). With `O=C(Nc1cccc(S(=O)(=O)N2CCCCC2)c1)c1ccc([N+](=O)[O-])o1` the figure was 11.7 µM (active); with `CC1CC(C)C(=NNC(N)=O)C(C(O)CC2CCC(=O)NC2=O)C1` (configuration not stated), “inactive”. The same measure for `COc1ccc(NC(=O)c2ccc([N+](=O)[O-])cc2[N+](=O)[O-])c(OC)c1`: “inactive”.

Turning to `CCCn1c(C)cc(C(=O)COc2ccc(C)nc2[N+](=O)[O-])c1C`, the Potency result was “inactive”. With `Cc1ccc(S(=O)(=O)N2[C@@H](c3ccc(Cl)cc3)C(C(=O)O)=CC[C@H]2c2cccc(Cl)c2)cc1` the entry was “inactive”; with `Cc1c(N=Nc2ccc(O)cc2)c(=O)n(-c2ccccc2)n1C`, “inactive”; with `N/C(=N\O)c1ccc([N+](=O)[O-])s1`, “inactive”. For `Cc1cccc(N2CCN(C(=S)Nc3ccc4nc(N5CCN(C)CC5)cc(C)c4c3)CC2C)c1` (configuration not stated), the Potency is 18.5 µM (active). Consider `O=C(N/N=C/c1ccc([N+](=O)[O-])o1)c1cn(-c2ccccc2)nc1-c1ccc(F)cc1`, for which the Potency result was “inactive”. For the compound `CN(C)CCCN=c1cc(-c2ccccc2)oc2ccc(Cl)cc12`, the Potency entry was “inactive”. The same measure for `O=C(Nc1ccc2oc(-c3ccccc3F)nc2c1)c1ccc([N+](=O)[O-])o1`: “inactive”; for `O=C(NCc1ccco1)c1ccc([N+](=O)[O-])o1`: “inactive”; for `O=C(Nc1ccc(N2CCCC2)c(Cl)c1)c1ccc([N+](=O)[O-])o1`: 7.36 µM (active). With `Cc1ccc(C(=O)c2c3ccc([N+](=O)[O-])cc3[n+]([O-])n2CCCC(N)=O)cc1` the entry was “inactive”; with `O=[N+]([O-])c1[nH]cnc1/C=C/c1ccccc1`, “inactive”; with `Cc1ccc(-c2[nH][nH]c(=O)c(=O)c2N=Nc2ccccc2)cc1`, “inactive”. With `O=C(COc1cccnc1[N+](=O)[O-])c1c[nH]c2ccccc12` the entry was “inactive”.

For the origin of these results see PubChem BioAssay AID588382 (National Center for Advancing Translational Sciences (NCATS), 2011).
